# About 6,500 targets were measured; listed, in parts, are those with a hit and a random draw of the rest. About 2% of all pairs of compound and target were hits. Values without a mark were called inactive.
# Compound: COC(=O)C#Cc1ccccc1 [methyl 3-phenylpropiolate]
# Assay: log2 ratio of iodoacetamide-alkyne labeling of the cysteine site, DMSO over compound (competition); higher = stronger covalent engagement of the cysteine by the compound, active = 1 or more
# Details: 500 µM; treatment time 1 h; system: HEK293T cell lysate
# Outline: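 Three replicates, each with duplicate channels, were prepared from HEK293T lysate (2 mg/mL) treated with vehicle or electrophile at 500 µM for 1 h at ambient temperature. Iodoacetamide alkyne was then applied for 1 h, and samples were clicked to sCIP-TMT reagents, pooled, trypsin-digested overnight at 37 °C, enriched on streptavidin, acid-eluted and analysed on Orbitrap Eclipse LC-MS/MS with FAIMS, with FragPipe quantification. The log2 competition ratio per cysteine is the mean control-channel divided by the mean compound-channel reporter intensity. Cysteines quantified in only one replicate were left out.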
# Chain of UniProt Q96L73 (Q96L73 whole entry, looked up): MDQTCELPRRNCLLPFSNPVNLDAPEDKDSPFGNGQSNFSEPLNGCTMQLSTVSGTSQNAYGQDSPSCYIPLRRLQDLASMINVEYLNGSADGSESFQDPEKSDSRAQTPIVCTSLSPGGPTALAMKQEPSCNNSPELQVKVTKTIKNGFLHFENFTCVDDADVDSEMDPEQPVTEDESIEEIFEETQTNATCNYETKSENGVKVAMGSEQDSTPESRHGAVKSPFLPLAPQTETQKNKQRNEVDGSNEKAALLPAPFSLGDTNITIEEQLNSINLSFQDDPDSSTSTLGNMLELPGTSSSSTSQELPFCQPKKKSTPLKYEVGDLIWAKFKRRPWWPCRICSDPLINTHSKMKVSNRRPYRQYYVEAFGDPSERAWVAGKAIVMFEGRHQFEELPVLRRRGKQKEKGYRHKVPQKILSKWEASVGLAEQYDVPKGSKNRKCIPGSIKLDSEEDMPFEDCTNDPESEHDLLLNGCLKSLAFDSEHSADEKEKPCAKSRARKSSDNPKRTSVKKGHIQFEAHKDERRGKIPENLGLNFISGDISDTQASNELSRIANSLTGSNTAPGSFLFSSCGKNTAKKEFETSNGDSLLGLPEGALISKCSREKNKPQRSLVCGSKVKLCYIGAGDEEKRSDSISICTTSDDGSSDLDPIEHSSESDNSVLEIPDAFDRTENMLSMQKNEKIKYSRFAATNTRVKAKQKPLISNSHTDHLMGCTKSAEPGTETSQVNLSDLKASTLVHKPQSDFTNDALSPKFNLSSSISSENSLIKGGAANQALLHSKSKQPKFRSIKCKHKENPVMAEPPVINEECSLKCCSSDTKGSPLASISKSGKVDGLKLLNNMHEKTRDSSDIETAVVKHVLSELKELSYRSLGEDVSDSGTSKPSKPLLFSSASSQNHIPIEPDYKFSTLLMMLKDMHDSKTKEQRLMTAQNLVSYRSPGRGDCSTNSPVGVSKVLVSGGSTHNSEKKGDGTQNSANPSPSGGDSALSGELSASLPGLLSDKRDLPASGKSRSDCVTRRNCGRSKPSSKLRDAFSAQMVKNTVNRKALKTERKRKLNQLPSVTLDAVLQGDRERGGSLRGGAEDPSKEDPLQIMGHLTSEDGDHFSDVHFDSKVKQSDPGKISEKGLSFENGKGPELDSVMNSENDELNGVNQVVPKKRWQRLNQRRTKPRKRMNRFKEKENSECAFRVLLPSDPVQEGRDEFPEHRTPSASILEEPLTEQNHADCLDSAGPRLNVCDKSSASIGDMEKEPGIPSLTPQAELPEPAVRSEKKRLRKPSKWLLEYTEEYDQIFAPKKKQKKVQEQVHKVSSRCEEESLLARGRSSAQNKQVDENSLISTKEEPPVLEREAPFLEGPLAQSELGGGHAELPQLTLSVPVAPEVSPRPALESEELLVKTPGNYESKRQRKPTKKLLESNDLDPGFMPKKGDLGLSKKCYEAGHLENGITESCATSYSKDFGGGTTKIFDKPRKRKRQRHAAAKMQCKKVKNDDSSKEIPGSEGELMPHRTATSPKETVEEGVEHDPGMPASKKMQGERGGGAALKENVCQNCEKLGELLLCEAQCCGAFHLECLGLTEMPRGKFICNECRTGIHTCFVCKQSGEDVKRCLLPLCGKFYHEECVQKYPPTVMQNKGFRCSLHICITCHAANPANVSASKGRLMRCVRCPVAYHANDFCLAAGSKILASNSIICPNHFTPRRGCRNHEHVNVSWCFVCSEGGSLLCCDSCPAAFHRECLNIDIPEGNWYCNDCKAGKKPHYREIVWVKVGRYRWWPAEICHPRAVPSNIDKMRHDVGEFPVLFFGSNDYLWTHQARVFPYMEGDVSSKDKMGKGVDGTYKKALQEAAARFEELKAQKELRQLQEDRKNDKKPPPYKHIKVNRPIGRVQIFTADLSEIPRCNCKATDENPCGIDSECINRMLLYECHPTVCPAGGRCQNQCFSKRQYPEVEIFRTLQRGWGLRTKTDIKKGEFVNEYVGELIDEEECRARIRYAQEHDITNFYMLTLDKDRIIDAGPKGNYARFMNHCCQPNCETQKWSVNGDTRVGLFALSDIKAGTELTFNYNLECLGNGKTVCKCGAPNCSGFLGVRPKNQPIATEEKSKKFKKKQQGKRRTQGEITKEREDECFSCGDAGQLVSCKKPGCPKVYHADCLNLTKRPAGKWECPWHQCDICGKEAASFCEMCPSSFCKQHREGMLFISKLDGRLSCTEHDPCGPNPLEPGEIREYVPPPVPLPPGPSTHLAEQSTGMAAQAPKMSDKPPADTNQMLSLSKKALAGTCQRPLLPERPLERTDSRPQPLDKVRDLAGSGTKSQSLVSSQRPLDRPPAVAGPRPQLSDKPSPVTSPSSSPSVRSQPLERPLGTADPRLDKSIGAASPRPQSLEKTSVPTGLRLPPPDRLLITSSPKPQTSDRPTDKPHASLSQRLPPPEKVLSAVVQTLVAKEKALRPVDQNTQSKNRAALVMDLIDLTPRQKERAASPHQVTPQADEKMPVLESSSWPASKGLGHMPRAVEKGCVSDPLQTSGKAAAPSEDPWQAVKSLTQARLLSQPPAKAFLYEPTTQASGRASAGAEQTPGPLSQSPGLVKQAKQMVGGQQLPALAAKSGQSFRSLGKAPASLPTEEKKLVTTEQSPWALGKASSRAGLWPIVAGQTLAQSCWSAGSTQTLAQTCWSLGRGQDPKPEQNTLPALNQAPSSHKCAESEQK
# Chain of UniProt Q96AB3 (Q96AB3 whole entry): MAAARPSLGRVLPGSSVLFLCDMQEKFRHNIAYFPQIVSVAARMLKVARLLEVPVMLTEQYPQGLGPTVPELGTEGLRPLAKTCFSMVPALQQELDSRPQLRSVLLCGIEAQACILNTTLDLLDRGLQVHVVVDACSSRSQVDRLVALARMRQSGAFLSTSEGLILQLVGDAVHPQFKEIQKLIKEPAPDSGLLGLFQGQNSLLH
# Chain of UniProt Q5VT66 (Q5VT66 whole entry): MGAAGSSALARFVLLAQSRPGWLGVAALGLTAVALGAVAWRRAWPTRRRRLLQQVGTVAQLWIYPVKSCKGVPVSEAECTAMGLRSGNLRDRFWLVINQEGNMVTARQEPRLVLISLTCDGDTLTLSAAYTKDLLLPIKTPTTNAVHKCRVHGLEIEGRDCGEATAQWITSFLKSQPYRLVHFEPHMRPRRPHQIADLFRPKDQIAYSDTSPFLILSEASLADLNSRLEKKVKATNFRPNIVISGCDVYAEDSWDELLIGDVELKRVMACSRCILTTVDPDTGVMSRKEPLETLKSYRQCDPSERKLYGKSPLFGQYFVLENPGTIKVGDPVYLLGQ
# Chain of UniProt Q5T5Y3 (Q5T5Y3 whole entry, looked up): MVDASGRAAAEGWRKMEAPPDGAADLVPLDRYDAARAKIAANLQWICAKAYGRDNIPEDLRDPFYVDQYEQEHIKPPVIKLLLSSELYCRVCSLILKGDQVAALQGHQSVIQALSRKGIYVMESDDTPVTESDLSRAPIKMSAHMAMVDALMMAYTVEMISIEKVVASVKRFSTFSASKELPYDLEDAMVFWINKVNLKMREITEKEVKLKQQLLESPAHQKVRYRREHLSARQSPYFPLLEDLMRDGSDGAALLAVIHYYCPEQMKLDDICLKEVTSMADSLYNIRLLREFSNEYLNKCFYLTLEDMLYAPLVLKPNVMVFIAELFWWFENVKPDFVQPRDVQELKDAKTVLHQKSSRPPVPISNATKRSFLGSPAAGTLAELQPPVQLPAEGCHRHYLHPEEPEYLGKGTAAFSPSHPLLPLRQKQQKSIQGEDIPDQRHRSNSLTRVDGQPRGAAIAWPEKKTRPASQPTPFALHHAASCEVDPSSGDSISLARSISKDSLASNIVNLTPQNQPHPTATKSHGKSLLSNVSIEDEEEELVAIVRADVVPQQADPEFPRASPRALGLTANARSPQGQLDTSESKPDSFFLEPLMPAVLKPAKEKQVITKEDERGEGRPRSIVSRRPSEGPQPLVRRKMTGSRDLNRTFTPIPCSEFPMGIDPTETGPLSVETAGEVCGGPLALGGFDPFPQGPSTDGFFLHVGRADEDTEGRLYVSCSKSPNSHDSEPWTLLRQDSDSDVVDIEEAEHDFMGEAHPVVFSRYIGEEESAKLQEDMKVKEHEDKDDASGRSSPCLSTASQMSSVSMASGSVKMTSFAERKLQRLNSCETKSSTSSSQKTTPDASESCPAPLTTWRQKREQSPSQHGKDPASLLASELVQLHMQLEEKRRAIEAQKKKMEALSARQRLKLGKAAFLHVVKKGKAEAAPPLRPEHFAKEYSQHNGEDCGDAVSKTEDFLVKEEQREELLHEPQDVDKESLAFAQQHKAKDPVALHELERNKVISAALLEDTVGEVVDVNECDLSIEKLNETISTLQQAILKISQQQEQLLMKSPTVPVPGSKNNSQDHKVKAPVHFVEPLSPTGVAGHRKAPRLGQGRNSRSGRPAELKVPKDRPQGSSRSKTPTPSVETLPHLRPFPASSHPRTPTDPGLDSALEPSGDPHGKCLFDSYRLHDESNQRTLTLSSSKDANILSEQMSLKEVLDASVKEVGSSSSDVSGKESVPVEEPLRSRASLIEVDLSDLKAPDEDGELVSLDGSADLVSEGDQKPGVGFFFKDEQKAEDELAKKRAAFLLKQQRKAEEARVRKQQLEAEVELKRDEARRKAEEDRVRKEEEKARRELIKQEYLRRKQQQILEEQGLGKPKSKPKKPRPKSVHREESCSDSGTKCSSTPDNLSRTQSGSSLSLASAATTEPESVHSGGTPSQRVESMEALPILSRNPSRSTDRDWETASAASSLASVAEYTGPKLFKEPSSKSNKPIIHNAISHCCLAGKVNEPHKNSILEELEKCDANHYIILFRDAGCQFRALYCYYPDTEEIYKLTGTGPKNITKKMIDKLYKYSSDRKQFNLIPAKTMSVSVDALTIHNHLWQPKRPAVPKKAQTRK
# Chain of UniProt Q8IWD4 (Q8IWD4 whole entry): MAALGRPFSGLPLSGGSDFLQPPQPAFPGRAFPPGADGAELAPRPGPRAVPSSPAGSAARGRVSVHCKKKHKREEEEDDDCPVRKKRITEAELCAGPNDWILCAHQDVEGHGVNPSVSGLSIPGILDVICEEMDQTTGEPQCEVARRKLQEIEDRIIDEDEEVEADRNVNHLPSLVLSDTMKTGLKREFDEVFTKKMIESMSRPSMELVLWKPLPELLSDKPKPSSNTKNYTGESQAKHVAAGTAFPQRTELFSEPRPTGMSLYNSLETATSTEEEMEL
row,Target,log2 ratio of iodoacetamide-alkyne labeling
1,WDFY1 C287 (UniProt Q8IWB7),0.127
2,ZFYVE16 C895 (UniProt Q7Z3T8),0.597
3,FLAD1 C496 (UniProt Q8NFF5),1.06 (active)
4,ZNF428 C114 (UniProt Q96B54),0.0848
5,SMAP2 C196 (UniProt Q8WU79),0.318
6,ANKHD1 C777 (UniProt Q8IWZ3),0.251
7,HEATR3 C173 (UniProt Q7Z4Q2),0.137
8,TUBA1C C295 (UniProt Q9BQE3),0.453
9,GATAD2B C423 (UniProt Q8WXI9),0.12
10,UniProt Q86Y56_C409,0.492
11,PARG C515 (UniProt Q86W56),1.16 (active)
12,UniProt Q8WU20_C415,0.241
13,UniProt Q8WUQ7_C699,0.0859
14,UniProt Q9BPX6_C83,0.582
15,UniProt Q8NBJ5_C412,0.133
16,SIN3A C486 (UniProt Q96ST3),-0.0562
17,CPNE1 C53 (UniProt Q99829),-0.0731
18,PHF6 C28 (UniProt Q8IWS0),0.287

row,Target,log2 ratio of iodoacetamide-alkyne labeling
1,NSD1 C1689 (UniProt Q96L73),0.216
2,CAMSAP1 C1379 (UniProt Q5T5Y3),1.45 (active)
3,UniProt Q96L50_C246,0.109
4,WDR19 C1332 (UniProt Q8NEZ3),0.441
5,MARC1 C273 (UniProt Q5VT66),0.102
6,CCDC117 C81 (UniProt Q8IWD4),1.66 (active)
7,HSPH1 C650 (UniProt Q92598),0.025
8,OSBPL9 C720 (UniProt Q96SU4),-0.0484
9,PRPF8 C435 (UniProt Q6P2Q9),1.24 (active)
10,GPKOW C394 (UniProt Q92917),-0.0148
11,CCT7 C310 (UniProt Q99832),0.193
12,FIGNL1 C200 (UniProt Q6PIW4),1.08 (active)
13,UniProt Q8N1I0_C1723,1.34 (active)
14,PTCD3 C642 (UniProt Q96EY7),0.535
15,ARID2 C1512 (UniProt Q68CP9),0.438
16,ISOC2 C84 (UniProt Q96AB3),0.179
17,TMEM192 C266 (UniProt Q8IY95),0.418
